Rows were chosen to be rich in hits. Some 5.1% of all compounds tested hit in one or more screens of this group.
S1P3 antagonist = S1P3 receptor antagonists, primary screen, cell-based. Sphingosine 1-phosphate receptor 3 (Homo sapiens), Q99500. inhibition, % at 4.98 µM. CHO S1P3 NFAT-BLA reporter, FRET fluorescence, antagonist mode. 170,000 tested, 0.27% active;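 active means inhibition above the plate cutoff, the mean inhibition of test wells on that plate plus 3 SD, cut at about 28% in these data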;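 further: cells challenged with S1P at its EC80 of 0.8 µM; blue over green emission ratio from cleaved BLA substrate after 4 h stimulation; 0% = S1P-stimulated wells and 100% = unstimulated DMSO-only wells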
RAM inhibit = inhibitors of the yeast RAM network, primary screen, dse1pr::URA3 reporter, 5-FOA selection. S. cerevisiae dse1pr::URA3 reporter, 5-FOA growth OD615, 2 d; analog-sensitive cbk1-as2 kinase mutant strain. inhibition, % at 50 µM. 190,000 tested, 1.8% active. AID 868, 2007;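 active means inhibition above a set limit, 3 SD over mean compound inhibition, cut at about 8.4% in these data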;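 further: 0% = DMSO-only wells with no growth and 100% = 10 µM 1-NA-PP1 full growth; inhibition rescues growth on 5-FOA so higher OD means more RAM inhibition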
S1P4 ag = S1P4 receptor agonists, primary screen, cell-based; Sphingosine 1-phosphate receptor 4 (Homo sapiens), O95977; S1P4-expressing cell line, agonist reporter assay; activation, % at 4.98 µM; 220,000 tested, 0.35% active; AID 1509, 2009; in the data active means activation above about 11%;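 further: 0% = DMSO vehicle and 100% = reference agonist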
KCC2 mod = KCC2 cotransporter modulators, thallium flux, primary screen, cell-based, HEK293 KCC2, FluoZin-2 fluorescence, MLSMR; B-score of Tl+ flux slope (higher = more flux/activation; lower = inhibition) at 10 µM; 190,000 tested, 2.2% active; Solute carrier family 12 member 5 (Homo sapiens), Q9H2X9; KCC2 cells, thallium flux FluoZin-2 fluorescence;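 active means thallium flux slope and its plate-corrected score both differing from the plate sample mean at a set confidence after two filtering rounds, in either direction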;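 further: slope of fluorescence scaled to starting intensity during 10 to 20 s after thallium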
S1P4 antagonist = S1P4 receptor antagonists, primary screen, cell-based | Sphingosine 1-phosphate receptor 4 (Homo sapiens), O95977 | S1P4-expressing cells, antagonist mode, reporter read-out | inhibition, % at 4.98 µM | 220,000 tested, 0.26% active | AID 1510, 2009; in the data active means inhibition above about 29%;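 further: 0% = wells stimulated with agonist and 100% = vehicle wells without agonist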
ROMK mod = ROMK potassium channel modulators, primary screen, cell-based, thallium flux, MLSMR library; ATP-sensitive inward rectifier potassium channel 1 (Homo sapiens), P48048; Tet-inducible ROMK, thallium flux fluorescence; actives lie on both sides; B-score at 10 µM; 130,000 tested, 2% active; AID 1918, 2009;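 active means signal ratio slope over the read window, or its plate-corrected B-score, at least 3 SD from the plate mean, either direction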;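 further: B-score of the F/F0 ratio slope over 7 to 12 s after thallium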
Target sequence (P48048 whole entry, looked up): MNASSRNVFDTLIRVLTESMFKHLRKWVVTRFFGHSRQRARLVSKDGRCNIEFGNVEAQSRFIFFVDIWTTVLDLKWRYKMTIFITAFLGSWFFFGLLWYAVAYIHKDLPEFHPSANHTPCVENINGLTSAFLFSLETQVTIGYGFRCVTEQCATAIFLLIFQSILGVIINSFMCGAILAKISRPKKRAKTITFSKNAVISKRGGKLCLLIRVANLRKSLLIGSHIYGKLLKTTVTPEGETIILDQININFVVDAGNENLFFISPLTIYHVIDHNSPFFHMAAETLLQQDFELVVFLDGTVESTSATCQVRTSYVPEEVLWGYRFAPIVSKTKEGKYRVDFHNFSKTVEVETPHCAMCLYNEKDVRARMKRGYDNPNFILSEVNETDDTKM
ROMK retest = ROMK channel modulator hit retest, confirmation, cell-based, thallium flux, duplicate, resupplied hits; shares compounds with ROMK mod; fluorescence ratio; active compounds read low; normalized thallium flux (F/F0 slope) at 10 µM; 3,000 tested, 54% active; AID 1917, 2009;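 active means Flux at 10 µM at least 3 SD below or above vehicle control mean in one or both replicates; inconclusive means no clear call, values can overlap the other calls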
* marks the source's active call; other numbers are inactive results; i = inactive; u = inconclusive; x = not tested or not shown.

SMILES | S1P3 antagonist | RAM inhibit | S1P4 ag | KCC2 mod | S1P4 antagonist | ROMK mod | ROMK retest
Cc1noc(C)c1COc1ccc(C(=O)OCC(=O)Nc2ccc3c(c2)OCO3)cc1 | x | 5 | 0 | 0.65 | -2 | x | 0.072
OC(COC(c1ccc(Cl)cc1)c1ccc(Cl)cc1)CN1CCCC1 (stereo not given) | x | -2 | 1 | 0.14 | -1 | -3.9* | 0.057*
COc1ccc(-c2[nH]n(-c3ccc([N+](=O)[O-])cc3)c(=O)c2C=NCCN2CCNCC2)cc1 | 4 | 0 | 1 | -1.1 | -9 | -3* | 0.059*
COc1ccc(C(=O)CSc2ccccc2C(=O)O)cc1 | 4 | 1 | -2 | 1.5 | 0 | 0.68 | x
C=CCn1c(SCC(=O)Nc2cc3oc4ccccc4c3cc2OC)nnc1-c1cnccn1 | 31 | 5 | 0 | -0.6 | -16 | x | 0.065*
COc1ccccc1-c1cc(-c2cc(Cl)ccc2O)n[nH]1 | x | 3 | 0 | x | 5 | 2.5 | u
Cc1nonc1OCCNCc1c(C(=O)N2CCCCCCC2)nc2ccc(Cl)cn12 | -6 | 1 | -1 | 0.83 | 1 | -1.4 | x
O=C(N/N=C/C=C/c1ccccc1)c1n[nH]c2c1CCC2 | x | 7 | 1 | 0.48 | 3 | 4* | 0.09
COc1ccc(/C=C(\C#N)C(=O)N2CCOCC2)cc1Br | x | 2 | -1 | 0.36 | -8 | -3.7* | 0.051*
COCCC1CCCCN1Cc1cn(-c2ccccc2)nc1-c1ccc2c(c1)OCO2 (stereo not given) | -2 | 1 | -3 | -0.41 | 13 | -4.9* | 0.052*
Cc1cc(C)cc(OCCNC(=O)C(C)N2C(=O)c3ccccc3C2=O)c1 (stereo not given) | -21 | 2 | -1 | -0.86 | -11 | 2.4* | 0.083
CCc1ccc(S(=O)(=O)NCCc2csc(-c3cccnc3)n2)s1 | x | 0 | -4 | -1.2 | -10 | x | x
COCCNC(=O)c1ccccc1NC(=O)c1ccccc1SC | 4 | 0 | 0 | 0.56 | -16 | 3.2* | 0.084
O=C(Nc1ccc(OC(F)(F)F)cc1)c1ccc(S(=O)(=O)N2CCOCC2)o1 | -3 | x | 1 | -0.58 | -11 | x | x
CC(NCC(O)COCc1ccc(Cl)cc1)c1ccccc1 (stereo not given) | 7 | -1 | -2 | 0.51 | 4 | -2* | 0.049*
COc1ccc(NC2c3ccccc3C(=O)N2Cc2ccc3c(c2)OCO3)cc1 (stereo not given) | 12 | x | 0 | -0.52 | 3 | x | x
CC(=O)Oc1ccc2cc(-c3ccccc3)c(=O)oc2c1 | 13 | x | 8 | -0.46 | 12 | x | x
COc1ccccc1NC(=O)/C=C/c1ccc2c(c1)OCO2 | 13 | -1 | -2 | 0.038 | -1 | 5.1* | 0.091
CC(C)OC(=O)Cn1cc(C#N)c2ccccc21 | -12 | -2 | 0 | 1.2 | 0 | -8.8* | 0.079
O=C(c1ccco1)N1CCN(c2ncnc3c2nnn3Cc2ccccc2Cl)CC1 | x | -1 | -1 | 0.41 | -6 | -5.1* | 0.07
CC(C)(C)n1nc(C2CC2)cc1NC(=O)Nc1ccc(Cl)cc1 | 10 | x | 0 | 0.32 | 2 | x | 0.078
NC(=O)c1ccsc1NC(=O)COC(=O)Cc1ccsc1 | 0 | 2 | 1 | -1.8 | -10 | -0.4 | x
CN1C(=O)/C(=C/C=C2\SCCN2C)SC1=S | -9 | 6 | 2 | -0.32 | -13 | -3* | 0.057*
Cc1cc(C2(c3ccc(O)c(C)c3)OC(=O)c3ccccc32)ccc1O | -11 | 5 | 1 | 1.6 | -5 | -1.2 | 0.073
COc1ccccc1-n1c(SCC(=O)N2CCc3ccccc32)nc2c(c1=O)SCC2 | x | 3 | -2 | -2.6 | -13 | x | 0.058*
SMILES | S1P3 antagonist | RAM inhibit | S1P4 ag | KCC2 mod | S1P4 antagonist | ROMK mod | ROMK retest
CCC(C)NCC(=O)Nc1ccc(-c2nc3cc(NC(=O)CNC(C)CC)ccc3o2)cc1 (stereo not given) | 4 | 1 | 1 | -0.018 | 0 | -2.3* | 0.061*
O=C(c1c(F)cccc1F)N1CCN=C1SCc1ccccc1 | 7 | x | 1 | -0.21 | 8 | -1 | x
O=C(CN1c2ccccc2Sc2ccccc21)N/N=C/c1ccc(Cl)cc1Cl | 15 | x | -1 | -0.083 | -6 | 1.5 | x
Cc1c(Cl)cccc1NC(=O)CNC(=O)c1ccc(F)cc1 | -3 | 2 | 2 | 1.5 | -7 | x | u
Cc1c(NC(=S)NC(=O)c2ccc(Br)o2)c(=O)n(-c2ccccc2)n1C | -10 | -1 | 2 | 0.96 | 6 | x | x
C(=C\c1ccco1)/C1=NN(c2ccccc2)C(c2ccco2)C1 (stereo not given) | 3 | 7 | 3 | -0.6 | -2 | x | x
O=C(O)CCN1CC2([N+](=O)[O-])C=CC(=O)C([N+](=O)[O-])(C1)C2CC(=O)c1ccccc1 (stereo not given) | 10 | 3 | 0 | -0.13 | -20 | x | x
Cc1n[nH]c(=O)n1-c1cccc(C(F)(F)F)c1 | x | 3 | 0 | x | -7 | x | 0.076
Cc1sc2ncnc(NC3CCN(Cc4ccccc4)CC3)c2c1C | 12 | 0 | 0 | -1.2 | -15 | -3.7* | u
CCOC(=O)N1CCN(c2ccc(S(=O)(=O)N(Cc3ccccc3)Cc3ccccc3)cn2)CC1 | 21 | 7 | -1 | -0.089 | -15 | x | 0.075
S=c1[nH]c2cc(-c3ccccc3)ccc2o1 | -11 | x | 0 | x | -9 | x | 0.11*
Cc1cc(C)nc(NC(=O)CSc2nccc(C)n2)n1 | -4 | 2 | 1 | 0.37 | -3 | 2.8* | 0.079
CCOc1ncccc1C(=O)N1CCN(c2cc(Cl)ccc2C)CC1 | 22 | -1 | 1 | 0.12 | -19 | 3.3* | 0.08
CN(C)c1nc(C=C(C#N)C#N)c(Cl)n1-c1ccc(F)cc1 | 14 | 1 | 0 | -0.091 | -2 | -3.9* | 0.059*
C=CC[n+]1c(/C=C2\C=Cc3cc(C)ccc3N2CC)ccc2ccccc21 | 18 | 2 | -2 | -1.2 | -3 | -3.4* | 0.053*
Cc1cc(/C=N/NC(N)=S)c(C)n1-c1ccc(Cl)cc1 | -5 | 1 | 2 | 0.35 | -9 | 1.7* | 0.091
Cc1ccccc1C(=O)N/N=C/c1ccccn1 | 0 | 1 | 0 | -0.38 | -8 | 0.78 | x

Compound activity as filed in PubChem.
